Where “and” joins values, the source holds several entries; their conditions need not be identical. Equal values may be shown once. Inconclusive results are not listed. Calls of active or inactive are those of the source. Unless noted, calls follow the shape of the dose curve; as a rule, active = well fitted curve in the direction sought with a large enough effect; inconclusive = small, poorly fitted or top-dose-only effect, or another doubt; inactive = no such curve, though single readings can be large; an effect the other way counts as inactive or inconclusive.
What was measured:
[1] = Cellular Toxicity (caspase-3) Jurkat (AID 655); conditions: Jurkat caspase-3 activation, luminescence; caspase-3 activation: at 92.2 µM (top of the series), DMSO = 0%, tamoxifen = 100%;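 also: cells exposed to compound for 16 h at 37 °C before reading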; also: potency is read from the fitted curve at half-maximal effect
Summary of the method: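 Jurkat cells (5000/well) in complete medium exposed 16 h at 37 C; caspase-3/7 activity read by Caspase-Glo luminescence after 20 min at room temperature. Normalized to DMSO and 100 uM tamoxifen; AC50 from Hill fits.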

[2] = Cellular Toxicity (caspase-3) SHSY5Y (AID 657); also: potency is read from the fitted curve at half-maximal effect
Summary of the method: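 SH-SY5Y human neuroblastoma cells, 1500/well, exposed to compound for 16 hours at 37 °C in complete medium. Caspase-3/7 activity read by Caspase-Glo luminescence after 1 hr at room temperature, normalized to DMSO and 10 uM staurosporine; AC50 from Hill fit.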

[3] = Cellular Toxicity (caspase-3) BJ (AID 658); conditions: Potency: caspase-3 activation; also: potency is read from the fitted curve at half-maximal effect;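 as to caspase-3 activation: 0% = DMSO basal and 100% = 10 µM staurosporine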
Summary of the method: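 Readout: Caspase-Glo 3/7 luminescence increase in BJ cells after 16 hr treatment at 37 °C. Staurosporine and tamoxifen served as positive controls; AC50 values came from Hill modelling of data normalized to DMSO and 10 uM staurosporine.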

[4] = Cellular Toxicity (caspase-3) MRC-5 (AID 659);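 also: 0% = DMSO basal and 100% = 10 µM staurosporine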
Summary of the method: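 Concentration-dependent caspase 3/7 activation is measured in human normal lung fibroblasts (MRC-5) following 16-hour treatment. AC50 values come from standard Hill-equation modeling of luminescence normalized to DMSO and 10 uM staurosporine.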

[5] = Cell Viability - LYMP2-001 (AID 921); also: nearly all actives have a fitted effect of over 70% in size; also: potency is read from the fitted curve at half-maximal effect
Summary of the method: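 Human lymphoblastoid LYMP2-001 cells, 2500 per well, in complete medium, treated 24 h at 37 C. Viability from cellular ATP by CellTiter-Glo luminescence; AC50 from Hill-equation fits of qHTS concentration-response.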

[6] = MultiTox-Fluor Cytotoxicity Assay - LYMP1-001 - Dead Cells (AID 946); also: potency is read from the fitted curve at half-maximal effect
Summary of the method: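 In this qHTS, 15 uM tetraoctylammonium bromide defined 100% and DMSO defined basal activity. Lymphoblastoid cells (LYMP1-001, 2500 per well) received compound for 16 hr at 37 C before a fluorogenic dead-cell substrate readout at 485/520 nm.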

[7] = MultiTox-Fluor Cytotoxicity Assay - LYMP1-001 - Live Cells (AID 947); also: potency is read from the fitted curve at half-maximal effect
[8] = MultiTox-Fluor Cytotoxicity Assay - LYMP1-003 - Dead Cells (AID 961); also: nearly all actives have a fitted effect of over 70% in size; also: potency is read from the fitted curve at half-maximal effect
Summary of the method: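 Acute toxicity is scored as increased dead-cell protease activity in human lymphoblastoid LYMP1-003 cells after 16 h compound exposure in complete culture medium. Activity is normalized to DMSO basal and 15 uM tetraoctylammonium bromide as full response.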

[9] = MultiTox-Fluor Cytotoxicity Assay - LYMP1-003 - Live Cells (AID 962); also: potency is read from the fitted curve at half-maximal effect
Summary of the method: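 LYMP1-003 human lymphoblastoid cells (2500/well) in complete medium were preincubated 5 hr at 37 C, then exposed to compounds for 16 hr at 37 C. Live-cell protease cleavage of GF-AFC read by fluorescence (Ex/Em 405/510); AC50 from Hill fits.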

[10] = Cell Viability - LYMP1-003 - Assay at 40 hr (AID 964); also: nearly all actives have a fitted effect of over 60% in size; also: potency is read from the fitted curve at half-maximal effect
Summary of the method: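 Human lymphoblastoid LYMP1-003 cells, 2500/well in complete medium, rested 5 hr at 37 C, then exposed to compounds for 40 hr at 37 C. Viability read as intracellular ATP by CellTiter-Glo luminescence; AC50 from Hill fits of concentration-response data.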

[11] = Cell Viability - LYMP2-004 (AID 966); also: nearly all actives have a fitted effect of over 65% in size; also: potency is read from the fitted curve at half-maximal effect
Summary of the method: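 Human lymphoblastoid cells (2500/well) in complete medium were treated with compounds for 24 hr at 37 C, then intracellular ATP was measured by CellTiter-Glo luminescence. AC50 values came from Hill-equation fits of concentration-response data.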

[12] = Cell Viability - LYMP2-013 (AID 970); also: nearly all actives have a fitted effect of over 55% in size; also: potency is read from the fitted curve at half-maximal effect
Summary of the method: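 Human lymphoblastoid cells, 2500/well, were preincubated 5 hr at 37 C, then treated with compounds for 24 hr at 37 C in complete medium. Intracellular ATP was read by CellTiter-Glo luminescence; AC50 from Hill-equation fits of concentration-response data.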

[13] = Cell Viability - LYMP2-015 (AID 971); also: nearly all actives have a fitted effect of over 55% in size; also: potency is read from the fitted curve at half-maximal effect
Summary of the method: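 Human lymphoblastoid cells (2500/well) in complete medium were preincubated 5 hr at 37 C, then compound-treated 24 hr at 37 C. Intracellular ATP was read by CellTiter-Glo luminescence after 30 min at room temperature; AC50 came from Hill-equation concentration-response fits.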

[14] = Cell Viability - LYMP2-017 (AID 972); also: nearly all actives have a fitted effect of over 55% in size; also: potency is read from the fitted curve at half-maximal effect
Summary of the method: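 Human lymphoblastoid cells (2500/well) were seeded in complete medium, held 5 hr at 37 C, then exposed to compounds for 24 hr at 37 C. Intracellular ATP was read by CellTiter-Glo luminescence after 30 min at room temperature, with AC50 values from Hill-equation fits.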

[15] = Cell Viability - LYMP2-021 (AID 974);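 also: compound exposure lasts 24 hours at 37 °C; nearly all actives have a fitted effect of over 55% in size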; also: potency is read from the fitted curve at half-maximal effect
Summary of the method: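 Human lymphoblastoid cells (2500/well) were preincubated 5 hr at 37 C, then exposed to compounds for 24 hr at 37 C in complete medium. Intracellular ATP was read by CellTiter-Glo luminescence; AC50 came from Hill-equation fits of concentration-response data.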

[16] = Cell Viability - LYMP2-023 (AID 975); also: nearly all actives have a fitted effect of over 55% in size; also: potency is read from the fitted curve at half-maximal effect
Summary of the method: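 Human lymphoblastoid cells (2500/well) were preincubated 5 hr at 37 C, then exposed to compounds for 24 hr at 37 C in complete medium. Cellular ATP was read by CellTiter-Glo luminescence, and AC50 came from Hill-equation fits.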

[17] = Cell Viability - LYMP2-010 (AID 981); also: nearly all actives have a fitted effect of over 55% in size; also: potency is read from the fitted curve at half-maximal effect
Summary of the method: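 Human lymphoblastoid LYMP2-010 cells (2500/well) were preincubated 5 hr at 37 C, then exposed to compounds for 24 hr at 37 C in complete medium. Intracellular ATP was measured by CellTiter-Glo luminescence after 30 min at room temperature; AC50 from Hill-fitted concentration-response.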

[18] = Cell Viability - LYMP2-026 (AID 989); also: nearly all actives have a fitted effect of over 50% in size; also: potency is read from the fitted curve at half-maximal effect
Summary of the method: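 Human lymphoblastoid cells (2500/well) in complete medium were preincubated 5 hr at 37 C, then exposed to compounds for 24 hr at 37 C. Cellular ATP was read by CellTiter-Glo luminescence; AC50 from Hill-equation fits of concentration-response data.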

[19] = Cell Viability - LYMP1-002 - Assay at 40 hr (AID 994); also: nearly all actives have a fitted effect of over 60% in size; also: potency is read from the fitted curve at half-maximal effect
Summary of the method: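 Human lymphoblastoid cells, 2500/well in complete medium, were preincubated 5 hr at 37 C, then exposed to compounds for 40 hr at 37 C. Intracellular ATP was read by CellTiter-Glo luminescence after 30 min at room temperature; AC50 from Hill-equation fits.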

[20] = qHTS assay for small molecule agonists of the antioxidant response element (ARE) signaling pathway measured by Nrf2-dependant transcriptional activity - cell viability counter screen (AID 720653; active = well fitted curve in the direction sought with a large enough effect in the repeat runs; an effect the other way counts as inactive or inconclusive; also: potency is read from the fitted curve at half-maximal effect; as to max response: % is scaled to controls: 0 for no effect and ±100 for the full control effect); conditions: ARE-bla HepG2 viability, CellTiter-Glo ATP luminescence, 16 h; max response: active compounds read low
Summary of the method: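 Cytotoxicity counter screen: intracellular ATP quantified by CellTiter-Glo luminescence in the same ARE-bla HepG2 plates, after 16 h compound exposure and a 2 h beta-lactamase substrate step.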

O=Cc1ccc(Cl)c(Cl)c1
inactive: Potency [1] | Potency [2] | Potency [3] | outcome [4] | Potency [5] | Potency [6] | Potency [7] | Potency [8] | Potency [9] | Potency [10] | Potency [11] | Potency [12] | Potency [13] | Potency [14] | Potency [15] | Potency [16] | Potency [17] | Potency [18] | Potency [19] | max response [20] 7.11%

Nc1ccc2cc3ccccc3cc2c1
inactive: Potency [1] | Potency [2] | Potency [3] | outcome [4] | Potency [5] | Potency [6] | Potency [7] | Potency [8] | Potency [9] | Potency [10] | Potency [11] | Potency [12] | Potency [13] | Potency [14] | Potency [15] | Potency [16] | Potency [17] | Potency [18] | Potency [19] | max response [20] -4.4%

c1cc(OCC2CO2)cc(OCC2CO2)c1 (stereo unspecified)
inactive: Potency [10] | max response [20] -40% and -11.6%

ClC1=C(Cl)C(Cl)(Cl)C(Cl)=C1Cl
active: Potency [1] 0.316 µM | Potency [3] 3.98 µM
inactive: Potency [2] | outcome [4] | Potency [6] | Potency [7] | Potency [8] | Potency [9] | Potency [10] | Potency [11] | Potency [19]

Oc1ccc2cc(SSc3ccc4cc(O)ccc4c3)ccc2c1
inactive: Potency [1] | Potency [2] | Potency [3] | outcome [4] | Potency [6] | max response [20] -8.42%
active: Potency [10] 50.1 µM | Potency [12] 50.1 µM | Potency [14] 50.1 µM | Potency [17] 39.8 µM | Potency [19] 39.8 µM

CCC(C)Nc1ccc(NC(C)CC)cc1 (stereo unspecified)
inactive: Potency [1] | Potency [2] | Potency [3] | outcome [4]
active: Potency [5] 5.01 µM | Potency [7] 12.6 µM | Potency [8] 12.6 µM | Potency [9] 12.6 µM | Potency [10] 10 µM | Potency [11] 6.31 µM | Potency [12] 6.31 µM | Potency [13] 3.98 µM | Potency [14] 3.98 µM | Potency [15] 3.98 µM | Potency [16] 6.31 µM | Potency [17] 3.16 µM | Potency [18] 7.94 µM | Potency [19] 15.8 µM | Potency [20] 22.4 µM

Cc1cc(Nc2ccc(O)cc2)ccc1N
inactive: Potency [2] | Potency [3] | outcome [4] | Potency [6] | Potency [7] | Potency [8] | Potency [9] | Potency [19]
active: Potency [5] 31.6 µM | Potency [11] 39.8 µM | Potency [12] 50.1 µM | Potency [13] 39.8 µM | Potency [14] 39.8 µM | Potency [15] 50.1 µM | Potency [16] 50.1 µM | Potency [17] 31.6 µM | Potency [18] 50.1 µM

O=C1OC(O)C(C(Cl)Cl)=C1Cl (stereo unspecified)
active: Potency [5] 20 µM | Potency [8] 63.1 µM | Potency [11] 12.6 µM | Potency [12] 25.1 µM | Potency [13] 25.1 µM | Potency [14] 25.1 µM | Potency [15] 20 µM | Potency [16] 20 µM | Potency [17] 15.8 µM | Potency [18] 25.1 µM
inactive: Potency [3] | outcome [4] | Potency [7] | max response [20] -27.5%

CC/C(=C(\c1ccccc1)c1ccc(OCCN(C)C)cc1)c1ccc(O)cc1
active: Potency [1] 31.6 µM
inactive: Potency [2]

C/C=C1\C(=O)C[C@H]2[C@@H]3CCC4=CC(=O)CC[C@]4(C)[C@H]3CC[C@]12C
inactive: Potency [1] | Potency [2] | Potency [3] | Potency [7] | Potency [9] | Potency [13] | Potency [15] | Potency [16] | Potency [18] | max response [20] -11.4%
active: Potency [6] 50.1 µM

C=CC(=O)OCC(CO)(COC(=O)C=C)COC(=O)C=C
active: caspase-3 activation [1] -6.15% | Potency [2] 2.51 µM

C=C(C)c1ccccc1
inactive: Potency [1] | Potency [2] | Potency [3] | outcome [4] | Potency [5] | Potency [6] | Potency [7] | Potency [8] | Potency [9] | Potency [10] | Potency [11] | Potency [12] | Potency [13] | Potency [14] | Potency [15] | Potency [16] | Potency [17] | Potency [18] | Potency [19] | max response [20] -8.93%

C=CC(=O)OCCOCCOC(=O)C=C
active: Potency [5] 12.6 µM | Potency [6] 50.1 µM | Potency [7] 31.6 µM | Potency [8] 20 µM | Potency [9] 31.6 µM | Potency [10] 25.1 µM | Potency [11] 10 µM | Potency [12] 25.1 µM | Potency [13] 15.8 µM | Potency [14] 20 µM | Potency [15] 15.8 µM | Potency [16] 25.1 µM | Potency [17] 15.8 µM | Potency [18] 20 µM | Potency [19] 25.1 µM
inactive: outcome [4] | max response [20] -8.93%

Source: PubChem BioAssay (NCATS)
